From PubChem BioAssay (EPA / NIEHS)
Where “and” joins values, the source holds several entries; their conditions need not be identical. Identical values can stand only once. Calls of active or inactive are those of the source. Rule for the calls: active = hit-call score of the fitted dose curve at least 0.9, where 1 is the maximum; inactive = score below 0.9.

assay: CCTE_Shafer_MEA_dev_network_spike_peak: CCTE's Neural Network Formation Assay for Mean Number of Electrodes in Network Spike, Shafer Lab (AID 2284049)
Protocol: CCTE_Shafer_MEA_dev assay is conducted using Axion Biosystems 48 well microelectrode array (MEA) plates and Maestro recording system. Each well of the MEA plate contains a grid of 16 microelectrodes embedded in the culture surface. Electrically active cells, such as neurons, can be cultured over the electrodes, and electrical activity in these cells can be recorded extracellularly. The spontaneous firing of neurons is captured from each electrode on a microsecond timescale providing both temporally and spatially precise data. […] The CCTE_Shafer_MEA_dev assay uses primary cultures of rat cortical neurons. Recordings are made on days post-plating 5, 7, 9 and 12. As these cultures mature over time, neural networks develop functional activity and form cohesive networks in which electrical activity can be highly coordinated. CCTE_Shafer_MEA_dev_network_spike_peak is 1 of 19 assay components of the CCTE_Shafer_MEA_dev assay. It measures the average number of electrodes participating at the peak of a network spike (the peak of a temporally-clustered group of action potential firing across multiple electrodes) during a recording in a microelectrode array (MEA) using Axion Biosystems Maestro 768 channel amplifier with the AxIS adaptive spike detector. To collapse across multiple recordings made on days post-plating 5, 7, 9 and 12, the trapezoidal area-under-the-curve of the component is calculated.Data from the assay component CCTE_Shafer_MEA_dev_network_spike_peak was analyzed into 1 assay endpoint. This assay endpoint, CCTE_Shafer_MEA_dev_network_spike_peak, was analyzed in the negative analysis fitting direction relative to DMSO as the negative control and baseline of activity. Using a type of functional reporter, gain or loss-of-signal activity can be used to understand electrical activity.
On the day prior to culture, each well was coated thoroughly with 150 uL of 0.05% polyethyleneimine (PEI, Sigma Cat P3143) in 50 mM HEPES (Sigma Cat H7523) at a pH of 8. The plate was incubated at 37C for one hour. PEI was rinsed out with 500 uL of sterile water three times. Plates were stored at 4C until the day of culture. This culture was plated at a seeding density of 1.5 x 10^5 cells/well on a 48-well MEA plate, prepared as described above. Cells were administered via a 25 uL media/laminin ([…]; Sigma Cat L2020-1MG) drop directly onto the microelectrode array, as adding the cells with the laminin results in better attachment than pre-coating with laminin. After 2 hours, an additional 475 uL of cortical media was added and the cells returned to the incubator. Exposure starts at day 0 of plating and is continued over twelve days of network development until the experiment is terminated. Cells are fed with fresh medium on DIV 5 and 9, following the recordings on those days. The entire volume of media in the well is exchanged and any vehicle or compound treatment is renewed. Complete details are found in OP-NHEERL/ISTD/SBB/TJS/2015-03-r0 (available on request, email shafer.tim@epa.gov). Measurement of the electrical activity is non-invasive, and recordings can be made from the same plate over multiple different days of the culture. In cortical neurons, this allows for the measurement of extracellular action potentials over the period during which networks form in the MEA plate.

Row | SMILES | outcome | AC50
1 | FC(F)(F)COC(OCC(F)(F)F)OCC(F)(F)F | inactive | 
2 | COc1cc2c(c(OC)c1OC)-c1ccc(OC)c(=O)cc1[C@@H](NC(C)=O)CC2 |  | 0.0261 µM (active)
3 | CCOc1ccc2[nH]cc(C(=O)NCc3ccccc3)c(=O)c2n1 | inactive | 
4 | CCN(CC)C(=S)SSC(=S)N(CC)CC |  | 110 nM (active) and 50.8 nM (active)
5 | CC[C@H](C)C(=O)O[C@H]1C[C@H](O)C=C2C=C[C@H](C)[C@H](CC[C@@H](O)C[C@@H](O)CC(=O)O)[C@H]21 |  | 3.06 µM (active)
6 | FC(F)(F)C(F)(F)C(F)(F)C(F)(F)C(F)(F)C(F)(F)I | inactive | 
7 | Cn1cc[nH]c1=S | inactive | 
8 | c1ccc2c(c1)-c1cccc3c1c-2cc1ccccc13 |  | 6.22 µM (active)
9 | OC(Cn1cncn1)(Cn1cncn1)c1ccc(F)cc1F | inactive | 
10 | Nc1ccn([C@@H]2O[C@H](CO)[C@@H](O)[C@@H]2O)c(=O)n1 |  | 160 nM (active) and 623 nM (active)
11 | NNC(=O)c1ccncc1 |  | 2.98 µM (active)
12 | NCC(F)(F)C(F)(F)C(F)(F)C(F)(F)F | inactive | 
13 | O=C(Cl)C(F)(F)C(F)(F)C(F)(F)C(=O)Cl | inactive | 
14 | c1ccc2cc3ccccc3cc2c1 | inactive | 
15 | CCCC(CCC)C(=O)O | inactive | 
16 | C[C@]12C=CC(=O)C=C1CC[C@H]1[C@@H]3C[C@@H](O)[C@](O)(C(=O)CO)[C@@]3(C)C[C@H](O)[C@@]12F |  | 0.116 µM (active)
17 | NC(=O)N1c2ccccc2C=Cc2ccccc21 | inactive | 
18 | OCCC(F)(F)C(F)(F)C(F)(F)C(F)(F)F | inactive | 
19 | OC(O)(C(F)C(O)(O)C(F)(F)F)C(F)(F)F | inactive | 
